# Measurements taken from the supplement of paper PMC5662767.
# Structures can show the parent of a compound that is named as a salt.
# Tested on: Drosophila S2 cl14 SmoIP sensor cells
# Assay: normalized SmoIP GFP fluorescence (untreated unstimulated = 0%, untreated Hh-stimulated = 100%); higher = more Smo activation sensor fluorescence
# Settings: compound concentration: 2 uM, 24 h
# [1] = stimulation: Hh conditioned medium (+Hh)
# [2] = stimulation: mock conditioned medium (-Hh)
# 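Further: flow cytometry read-out as median GFP intensity of gated cells, compounds added 30 min before Hh-conditioned or mock medium, mock-treated cells serving as unstimulated baseline.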
Compound,normalized SmoIP GFP fluorescence [1],normalized SmoIP GFP fluorescence [2]
Cc1ccc([C@@H]2O[C@H](CO)[C@@H](O)[C@H](O)[C@H]2O)cc1Cc1ccc(-c2ccc(F)cc2)s1 [canagliflozin],123%,-10.2%
COc1cc([C@@H]2c3cc4c(cc3[C@@H](O[C@@H]3O[C@@H]5CO[C@@H](C)O[C@H]5[C@H](O)[C@H]3O)[C@H]3COC(=O)[C@H]23)OCO4)cc(OC)c1OP(=O)(O)O [Etopophos],178%,28.7%
COc1cccc(-c2cc(=O)c3ccccc3o2)c1N,115%,2.64%
COc1cc2c(cc1OC)[C@@H]1Cc3ccc(OC)c(OC)c3CN1CC2 [rotundine],160%,12.5%
COc1ccc(C[C@H](NC(=O)[C@H](C)NC(=O)CN2CCOCC2)C(=O)N[C@@H](Cc2ccccc2)C(=O)[C@@]2(C)CO2)cc1,86.4%,15.1%
CN(C)CC/C=C1/c2ccccc2Sc2ccc(Cl)cc21 [Chlorprothixene],106%,-0.378%
c1ccc2c(Oc3nc(Nc4ccc(N5CCOCC5)cc4)c4ncn(C5CCCCC5)c4n3)cccc2c1 [purmorphamine],107%,-1.23%
CN1CCN(c2cccc(Nc3nc4c(-c5ccc(S(C)(=O)=O)cc5)cccn4n3)c2)CC1,92.1%,-3.39%
CNC(=O)c1ccc2cc([C@@]3(O)CCn4cncc43)ccc2c1,104%,-1.56%
CCN(CC)CCOc1ccc(/C(=C(\Cl)c2ccccc2)c2ccccc2)cc1 [Clomifene-citrate-Serophene],139%,-11.6%
COc1cc2nc(N3CCN(C(=O)C4COc5ccccc5O4)CC3)nc(N)c2cc1OC (centres undefined) [Doxazosin-mesylate],105%,8.14%
NC12CC3CC(CC(C3)C1)C2 [Amantadine-hydrochloride(Symmetrel)],110%,-4.08%
CC(=O)Nc1ccc(NC(=S)NC(=O)c2ccc(C(C)(C)C)cc2)cc1 [tenovin-1],97%,-4.47%
CNC(=O)c1cccc(-c2ccc3c(N4CCOC[C@@H]4C)nc(N4CCOC[C@@H]4C)nc3n2)c1,65.7%,-4.47%
CC(=O)Nc1cccc2c1c(Sc1ccc(Cl)cc1)c(C)n2CC(=O)O,114%,-3.05%
Cc1cc(C)c(Nc2ccnc(Nc3ccc(C#N)cc3)n2)c(C)c1 [dapivirine],111%,-4.13%

Compound,normalized SmoIP GFP fluorescence [1],normalized SmoIP GFP fluorescence [2]
Cc1ccc(F)c(NC(=O)Nc2ccc(-c3cccc4[nH]nc(N)c34)cc2)c1,115%,0.274%
O=C(NC1CCOCC1)c1ccc(-c2cc(-c3c[nH]nc3-c3ccccn3)ccn2)cc1,168%,-1.38%
O=C(c1ccc(/C=C/c2n[nH]c3ccccc23)cc1)N1CCNCC1,83%,-1.34%
Fc1cc(-c2cccc3ncc(-c4cnn(C5CCNCC5)c4)nc23)cc(F)c1CN1CCOCC1,145%,-4.08%
CC(C)C[C@@H](C=O)NC(=O)[C@H](CC(C)C)NC(=O)[C@H](CC(C)C)NC(=O)OCc1ccccc1,112%,11.3%
CN(C)CCC(c1ccc(Cl)cc1)c1ccccn1 (centres undefined) [Chlorpheniramine-maleate],106%,-12.2%
COC(=O)C1=C(C)NC(C)=C(C(=O)OC(C)C)C1c1cccc2nonc12 (centres undefined) [Isradipine(Dynacirc)],112%,3.72%
CS(=O)(=O)Nc1ccc([N+](=O)[O-])cc1Oc1ccccc1 [nimesulide],109%,-4.35%
CCc1nc(N)nc(N)c1-c1ccc(Cl)cc1 [Pyrimethamine],101%,0.702%
COc1ccc(CNc2nc(N3CCC[C@H]3CO)ncc2C(=O)NCc2ncccn2)cc1Cl [avanafil],106%,-2.31%
CC(C)c1nc(CN(C)C(=O)N[C@H](C(=O)N[C@@H](Cc2ccccc2)C[C@H](O)[C@H](Cc2ccccc2)NC(=O)OCc2cncs2)C(C)C)cs1 [Ritonavir],109%,-4.47%
O=C(O)COCCN1CCN(C(c2ccccc2)c2ccc(Cl)cc2)CC1 (centres undefined) [Cetirizine-di-hcl],90.4%,-7.27%
Cc1c(-c2ccccc2)oc2c(C(=O)OCCN3CCCCC3)cccc2c1=O [flavoxate-hcl],106%,0.474%
COc1ccc(-c2ccc3c(N4CCOCC4)nc(N4C[C@@H](C)O[C@@H](C)C4)nc3n2)cc1CO,62.1%,-12.5%
Nc1ccn([C@H]2CC[C@@H](CO)O2)c(=O)n1 [Zalcitabine],114%,-12.4%
Nc1nc(N)nc(-c2cc(Cl)ccc2Cl)n1 [Irsogladine-maleate],140%,-3.9%
